Experimental data as given in PubChem BioAssay AID1159580 (chemical genetic matrix, 2015).
Values joined by “and” are separate entries in the source; they are usually repeats but may differ in a detail not shown here. Equal entries are not always repeated. Screen size: about 5,500 compounds; about 2,000 (36%) were called active. Another 18% or so got no clear call; they are omitted. No stated cut-off is given here; in the data, active means normalized growth mostly below about 0.91 (no sharp cut-off); inconclusive means no clear call, values can overlap the other calls; inactive means mostly above about 0.92. The list shows a part of the results.

Test: chemical genetic growth profiling, strain panel (AID 1159580);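 further: tested at 20 µM; growth read once vehicle control cultures reached saturation at 30 °C; 1 = growth at the plate median or of vehicle wells; lower values mean less growth of the strain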
Settings: S. cerevisiae deletion strains, growth OD
[1] = locus YAL013W, strain DEP1, hits give low values
[2] = locus YBR229C, strain ROT2, hits give low values
[3] = locus YDL101C, strain DUN1, hits give low values
[4] = locus YEL061C, strain CIN8, hits give low values
[5] = locus YGR078C, strain PAC10, hits give low values
[6] = locus YHR030C, strain SLT2, hits give low values
[7] = locus YJR043C, strain POL32, hits give low values
[8] = locus YLR039C, strain RIC1, hits give low values
[9] = locus YLR262C, strain YPT6, hits give low values
[10] = locus YNL128W, strain TEP1, hits give low values
[11] = locus YNL153C, strain GIM3, hits give low values
[12] = locus YPL241C, strain CIN2, hits give low values

Measured: normalized growth

CC[C@]12CCCN3CCc4c(n(c5ccccc45)[C@](O)(C(=O)OC)C1)[C@@H]32
inactive: [1] 0.984 | locus YAL021C, strain ccr4, hits give low values 0.986 | locus YAL026C, strain drs2, hits give low values 0.983 | locus YAL030W, strain snc1, hits give low values 0.984 | locus YBL061C, strain skt5, hits give low values 0.979 | locus YBR009C, strain hhf1, hits give low values 0.999 | locus YBR021W, strain FUR4, hits give low values 0.998 | locus YBR023C, strain chs3, hits give low values 0.991 | locus YBR171W, strain sec66, hits give low values 0.983 | [2] 0.951 | locus YBR231C, strain swc5, hits give low values 0.994 | locus YBR279W, strain paf1, hits give low values 0.98 | locus YCL011C, strain gbp2, hits give low values 0.985 | locus YCL016C, strain dcc1, hits give low values 0.966 | locus YCL029C, strain bik1, hits give low values 0.978 | locus YCL061C, strain MRC1, hits give low values 0.986 | locus YCL069W, strain vba3, hits give low values 0.987 | locus YCR088W, strain abp1, hits give low values 0.981 | locus YDL005C, strain med2, hits give low values 0.96 | locus YDL035C, strain GPR1, hits give low values 0.966 | locus YDL040C, strain nat1, hits give low values 0.989 | locus YDL074C, strain BRE1, hits give low values 0.991 | [3] 0.977 | locus YDL185W, strain tfp1, hits give low values 0.964 | locus YDL192W, strain arf1, hits give low values 0.979 | locus YDR001C, strain nth1, hits give low values 0.98 | locus YDR069C, strain doa4, hits give low values 0.991 | locus YDR101C, strain arx1, hits give low values 0.964 | locus YDR137W, strain rgp1, hits give low values 0.954 | locus YDR159W, strain sac3, hits give low values 1.01 | locus YDR162C, strain NBP2, hits give low values 0.97 | locus YDR195W, strain ref2 0.952 | locus YDR297W, strain sur2, hits give low values 0.99 | locus YDR318W, strain mcm21, hits give low values 1 | locus YDR334W, strain swr1, hits give low values 0.975 | locus YDR335W, strain msn5, hits give low values 0.979 | locus YDR388W, hits give low values 0.978 | locus YDR392W, strain spt3, hits give low values 0.946 | locus YDR502C, strain sam2, hits give low values 0.978 | locus YEL003W, strain gim4, hits give low values 0.984 | locus YEL037C, strain rad23, hits give low values 0.979 | locus YEL061C, strain CIN8 (second series), hits give low values 0.986 | [4] 0.982 | locus YER015W, strain faa2, hits give low values 0.985 | locus YER016W, strain bim1, hits give low values 0.969 | locus YER110C, hits give low values 0.979 | locus YER111C, strain swi4, hits give low values 0.978 | locus YER155C, strain BEM2 (second series), hits give low values 0.958 | locus YER155C, strain BEM2, hits give low values 0.995 | locus YER167W, strain BCK2, hits give low values 0.996 | locus YFR010W, strain ubp6, hits give low values 0.998 | locus YGL078C, strain dbp3, hits give low values 0.997 | locus YGL086W, strain mad1, hits give low values 0.977 | locus YGL167C, strain pmr1, hits give low values 0.979 | locus YGL173C, strain kem1, hits give low values 0.984 | locus YGL227W, strain vid30, hits give low values 0.981 | locus YGL240W, strain doc1, hits give low values 1.02 | locus YGL248W, strain PDE1, hits give low values 0.993 | locus YGL253W, strain hxk2, hits give low values 0.981 | [5] 0.982 | locus YGR135W, strain pre9, hits give low values 1.04 | locus YGR252W, strain gcn5, hits give low values 1.07 | locus YHR013C, strain ard1, hits give low values 0.953 | locus YHR027C, strain rpn1, hits give low values 0.991 | [6] 0.992 and 0.98 | locus YHR079C, strain IRE1 (second series), hits give low values 0.961 | locus YHR079C, strain IRE1, hits give low values 0.964 | locus YHR094C, strain hxt1, hits give low values 0.981 | locus YHR129C, strain ARP1, hits give low values 0.988 | locus YHR142W, strain chs7, hits give low values 0.964 | locus YHR200W, strain rpn10, hits give low values 0.971 | locus YIL066C, strain RNR3, hits give low values 0.977 | locus YIL073C, strain SPO22, hits give low values 0.965 | locus YIL125W, strain kgd1, hits give low values 0.988 | locus YIR030C, strain dcg1, hits give low values 0.99 | locus YJL092W, strain hpr5, hits give low values 0.993 | locus YJL095W, strain BCK1 (second series), hits give low values 0.973 | locus YJL095W, strain BCK1, hits give low values 1.01 and 0.994 | locus YJL115W, strain asf1, hits give low values 1 | locus YJL129C, strain trk1, hits give low values 0.974 | locus YJL134W, strain LCB3, hits give low values 0.99 | locus YJL154C, strain vps35, hits give low values 0.968 | locus YJL164C, strain tpk1, hits give low values 0.997 | locus YJL166W, strain qcr8, hits give low values 1.01 | locus YJL168C, strain set2, hits give low values 0.984 | locus YJL187C, strain SWE1 (second series), hits give low values 0.979 | locus YJL187C, strain SWE1, hits give low values 0.985 | [7] 0.977 | locus YJR066W, strain TOR1, hits give low values 0.925 | locus YKL009W, strain mrt4, hits give low values 0.985 | locus YKL068W, hits give low values 0.987 | locus YKL085W, strain MDH1 (second series), hits give low values 0.997 | locus YKL085W, strain MDH1, hits give low values 0.997 | locus YKL160W, strain elf1, hits give low values 0.962 | locus YKR001C, strain vps1, hits give low values 0.977 | locus YKR026C, strain gcn3, hits give low values 0.988 | locus YKR091W, strain srl3, hits give low values 0.982 | locus YLL001W, strain dnm1, hits give low values 0.986 | locus YLL026W, hits give low values 1 | locus YLL041C, strain sdh2, hits give low values 0.987 | locus YLR027C, strain aat2, hits give low values 0.989 | [8] 1.03 | locus YLR058C, strain SHM2, hits give low values 0.976 | locus YLR102C, strain apc9, hits give low values 0.982 | locus YLR113W, strain HOG1, hits give low values 0.976 | locus YLR221C, strain rsa3, hits give low values 1 | locus YLR258W, strain gsy2, hits give low values 0.964 | locus YLR262C, strain YPT6 (second series), hits give low values 0.977 | [9] 0.912 | locus YLR268W, strain sec22, hits give low values 0.963 | locus YLR320W, strain mms22, hits give low values 0.995 | locus YLR330W, strain CHS5, hits give low values 0.988 | locus YLR342W, strain FKS1 (second series), hits give low values 0.997 | locus YLR342W, strain FKS1, hits give low values 0.989 | locus YLR357W, strain rsc2, hits give low values 0.953 | locus YLR370C, strain arc18, hits give low values 0.975 | locus YLR371W, strain rom2, hits give low values 0.987 | locus YLR384C, strain iki3, hits give low values 0.977 | locus YLR418C, strain cdc73, hits give low values 0.989 | locus YML016C, strain PPZ1, hits give low values 0.991 | locus YML032C, strain rad52, hits give low values 0.967 | locus YML120C, strain ndi1, hits give low values 0.99 | locus YML124C, strain tub3, hits give low values 0.989 | locus YMR058W, strain fet3, hits give low values 0.983 | locus YMR078C, strain ctf18, hits give low values 0.977 | locus YMR125W, strain sto1, hits give low values 0.98 | locus YMR129W, hits give low values 0.985 | locus YMR205C, strain PFK2, hits give low values 0.97 | locus YMR223W, strain ubp8, hits give low values 1.03 | locus YMR231W, strain pep5, hits give low values 0.982 | locus YMR307W, strain GAS1, hits give low values 0.967 | locus YNL067W, strain RPL9B, hits give low values 0.987 | locus YNL071W, strain lat1, hits give low values 0.981 | [10] 0.974 | [11] 0.994 | locus YNL183C, strain NPR1, hits give low values 0.915 | locus YNL209W, strain ssb2, hits give low values 0.988 | locus YNL233W, strain BNI4, hits give low values 0.99 | locus YNL248C, strain rpa49, hits give low values 0.99 | locus YNL250W, strain rad50, hits give low values 0.984 | locus YNL271C, strain bni1, hits give low values 0.986 | locus YNL298W, strain CLA4, hits give low values 0.987 | locus YNL307C, strain MCK1, hits give low values 0.981 | locus YNL322C, strain KRE1 (second series), hits give low values 0.969 | locus YNR049C, strain mso1, hits give low values 0.978 | locus YNR052C, strain pop2, hits give low values 0.993 | locus YOL012C, strain htz1 0.992 | locus YOL147C, strain pex11, hits give low values 0.989 | locus YOR001W, strain rrp6, hits give low values 1.02 | locus YOR061W, strain CKA2, hits give low values 0.976 | locus YOR069W, strain VPS5, hits give low values 0.992 | locus YOR070C, strain gyp1, hits give low values 0.995 | locus YOR080W, strain dia2, hits give low values 0.972 | locus YOR083W, strain WHI5, hits give low values 0.98 | locus YOR106W, strain vam3, hits give low values 0.984 | locus YOR136W, strain idh2, hits give low values 0.969 | locus YOR144C, strain elg1, hits give low values 0.984 | locus YOR184W, strain ser1, hits give low values 0.98 | locus YOR231W, strain MKK1, hits give low values 1.01 | locus YOR265W, strain rbl2, hits give low values 0.995 | locus YOR270C, strain vph1, hits give low values 0.988 | locus YOR290C, strain snf2, hits give low values 0.979 | locus YOR316C, strain cot1, hits give low values 0.968 | locus YPL051W, strain arl3, hits give low values 0.971 | locus YPL078C, strain atp4, hits give low values 0.973 | locus YPL106C, strain sse1, hits give low values 0.959 | locus YPL240C, strain hsp82, hits give low values 0.985 | [12] 0.967 | locus YPL256C, strain CLN2, hits give low values 0.984 | locus YPR119W, strain clb2, hits give low values 0.975 | locus YPR141C, strain kar3, hits give low values 0.979 | locus YPR163C, strain tif3, hits give low values 0.974 | locus YPR167C, strain met16, hits give low values 0.995 | strain wtn01, hits give low values 1

CCOC(=O)c1c(C)n(-c2ccccc2)c2ccc(O)cc12
inactive: [1] 0.998 | [2] 1 | [3] 0.995 | locus YDR150W, strain NUM1, hits give low values 1 | [4] 0.965 | [5] 0.995 | [6] 0.923 | locus YHR087W, strain rtc3, hits give low values 0.993 | [7] 1.03 | locus YJR075W, strain HOC1, hits give low values 0.989 | [8] 1.02 | locus YLR058C, strain SHM2 (second series), hits give low values 0.985 | locus YLR085C, strain ARP6, hits give low values 0.931 | [9] 0.984 | locus YML094W, strain GIM5, hits give low values 0.94 | locus YMR219W, strain ESC1, hits give low values 0.999 | locus YMR263W, strain SAP30, hits give low values 0.956 | [10] 0.99 | [11] 0.976 | locus YNL322C, strain KRE1, hits give low values 0.998 | locus YNR030W, strain Alg12, hits give low values 0.963 | locus YPL055C, strain LGE1, hits give low values 0.982 | [12] 0.979 | locus YPR135W, strain CTF4, hits give low values 0.911
